Source: PubChem
Hits are enriched below; roughly 0.38% of the tested compounds scored in any of these assays.
EPAC1 antag – EPAC1 (human) antagonism | EPAC1 GEF assay, Rap1b-BODIPY-GDP exchange fluorescence | AID 720709 | O95398 | Potency, µM (doses to about 115 µM), inactives show at the top dose activity change, negative = inhibition, most hits filed as inhibitors | actives 0.14% (n = 360,000);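 further: plate controls were vehicle for no effect and positive control for full effect; nearly all actives have a fitted effect of over 50% in size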
EPAC2 agonist – agonists of human EPAC2 (RAPGEF4); EPAC2 activation, biochemical qHTS; response scale: 100% = 6.5 mM cAMP response; Potency, µM (titrated, usually from 154 µM), without a hit: top-dose activation, usual class: activators; actives 0.079% (n = 360,000); AID 720711; further: nearly all actives have a fitted effect of over 50% in size
Target sequence (Q8WZA2 whole entry, looked up): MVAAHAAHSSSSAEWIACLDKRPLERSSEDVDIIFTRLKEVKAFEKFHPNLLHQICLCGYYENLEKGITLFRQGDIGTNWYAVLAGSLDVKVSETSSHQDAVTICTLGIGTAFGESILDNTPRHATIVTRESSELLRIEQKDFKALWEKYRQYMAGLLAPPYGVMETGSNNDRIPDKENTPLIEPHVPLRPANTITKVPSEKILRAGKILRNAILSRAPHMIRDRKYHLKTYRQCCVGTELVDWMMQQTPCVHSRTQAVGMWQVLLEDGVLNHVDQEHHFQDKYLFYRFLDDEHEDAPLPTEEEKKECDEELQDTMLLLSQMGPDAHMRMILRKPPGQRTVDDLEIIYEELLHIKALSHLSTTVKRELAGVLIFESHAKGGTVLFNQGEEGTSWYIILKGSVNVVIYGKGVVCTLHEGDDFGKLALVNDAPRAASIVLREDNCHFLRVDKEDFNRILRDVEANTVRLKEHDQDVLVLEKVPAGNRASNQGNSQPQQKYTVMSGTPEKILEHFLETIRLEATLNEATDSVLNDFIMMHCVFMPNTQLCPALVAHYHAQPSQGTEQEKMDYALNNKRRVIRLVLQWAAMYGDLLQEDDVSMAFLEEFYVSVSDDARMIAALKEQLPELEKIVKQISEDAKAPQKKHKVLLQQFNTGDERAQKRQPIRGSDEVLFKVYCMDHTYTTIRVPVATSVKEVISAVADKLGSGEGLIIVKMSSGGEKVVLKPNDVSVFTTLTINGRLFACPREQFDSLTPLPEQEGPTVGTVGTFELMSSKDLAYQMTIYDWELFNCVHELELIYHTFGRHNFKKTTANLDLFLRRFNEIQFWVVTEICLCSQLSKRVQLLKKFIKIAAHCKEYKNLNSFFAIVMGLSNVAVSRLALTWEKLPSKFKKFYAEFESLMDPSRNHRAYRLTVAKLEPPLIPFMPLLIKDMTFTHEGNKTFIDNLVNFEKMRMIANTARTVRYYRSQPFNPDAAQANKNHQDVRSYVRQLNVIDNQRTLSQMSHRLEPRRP
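In this primary screen, activation is scored as increased exchange of BODIPY-GDP from Rap1B by 100 nM EPAC2, with 50 uM GDP as competitor. Signal is normalized to the 6.5 mM cAMP agonist control.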
EPAC2 antag – antagonists of human EPAC2. EPAC2 GEF exchange of Rap1B-BODIPY-GDP, fluorescence. Potency, µM (doses to about 114 µM), for inactives: at the highest dose activity, negative = inhibition, usual class: inhibitors. actives 0.18% (n = 360,000); further: on the % scale 0 is the no-effect control and ±100 the full control effect; nearly all actives have a fitted effect of over 45% in size
EPAC1 agonist – EPAC1 (human) agonism; Potency, µM (series often up to 154 µM), for the others: at the top dose activation, actives largely listed as activators; actives 0.073% (n = 360,000); AID 720707; EPAC1 agonist qHTS, biochemical assay; response scale: 100% = response to 6.5 mM cAMP; further: nearly all actives have a fitted effect of over 60% in size
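Read-out is the fluorescence drop as BODIPY-GDP leaves Rap1B (480 nm excitation, 540 nm emission), recorded every 5 minutes over 30 minutes. Reactions held 100 nM EPAC1, 250 nM Rap1B–BODIPY-GDP and 50 uM GDP, with 6.5 mM cAMP setting full activation.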
Active calls of the source: *; i = inactive; u = inconclusive. The call rests on the fitted dose curve; in most records, active means well fitted curve in the direction sought with a large enough effect; inconclusive means small, poorly fitted or top-dose-only effect, or another doubt; inactive means no such curve, though single readings can be large; an effect the other way counts as inactive or inconclusive. Potency means the concentration at half of the fitted maximal effect.

SMILES	EPAC1 antag	EPAC2 agonist	EPAC2 antag	EPAC1 agonist
CC1=NN(c2cccc(C(=O)O)c2)C(=O)/C1=C\C=C/c1ccccc1	-6.0%	0.4%	15.8µM*	-3.1%
Cc1ccc(/C=N/c2sc3c(c2C#N)CCCCC3)o1	-0.1%	13.1%	11.2%	7.1%
COc1cc2c(cc1OC)C(=O)C(c1ccc3c(c1)OCO3)CC2 (stereo not drawn)	15.1%	-5.3%	-11.7%	0.6%
O=C(O)c1cccc(S(=O)(=O)Nc2cc(Cl)ccc2Cl)c1	-16.2%	8.2%	-2.9%	8.8%
C=CCSc1nc(-c2ccccc2)c(C#N)c(=O)[nH]1	1.0%	-2.8%	14.8%	0.0%
CN(C)/C=C1\C=C2C(=O)c3ccccc3N2C1=O	-36.6%	35.5µM*	417.6%	u
CCN(CC(=O)Nc1ccccc1C(F)(F)F)C(=O)CCOc1ccccc1C	-15.0%	10.5%	1.0%	44.7µM*
CC(=Cc1ccccc1)C=C1SC(=S)N(CCCC(=O)Nc2ccc(C(=O)O)c(O)c2)C1=O	50.1µM*	0.0%	0.1%	12.4%
CCOc1ccc(NC(=O)CN(C)C(=O)c2cc(C3CC3)nn2-c2ccccc2)cc1OCC	-6.7%	-8.0%	-15.1%	31.6µM*
CC(=O)NC(c1ccc(Cl)cc1Cl)c1ccc2cccnc2c1O (stereo not drawn)	u	4.1%	20µM*	-10.0%
O=C(CN1CCCCCC1)Nc1ccccc1Oc1ccccc1	-11.5%	15.8%	39.8µM*	5.8%
COc1cc2c(cc1OC)C(=O)C(Br)CC2 (stereo not drawn)	44.7µM*	10.9%	28.2µM*	-7.3%
COc1ccccc1NC(=O)CN1CCCCCC1	-4.9%	5.7%	0.5%	6.8%
Cc1nnc(Sc2cc(NCCCO)c([N+](=O)[O-])c3nonc23)s1	39.8µM*	14.0%	18.2%	3.4%
N#Cc1c(-c2ccccc2)nc(SCC(=O)N2c3ccccc3Sc3ccccc32)[nH]c1=O	79.4µM*	2.2%	8.91µM*	9.1%
CC(C)(C)N1CC(c2nc3ccccc3n2Cc2ccc(Cl)cc2)CC1=O (stereo not drawn)	-20.7%	-21.1%	-17.8%	4.0%
CCN(CC)C(=O)CSc1nnc(-c2cccs2)n1Cc1ccco1	8.0%	10µM*	11.2%	-0.3%
Cc1ccc(NC(=O)COc2cccc(/C=C3\SC(=S)N(CCC(=O)O)C3=O)c2)cc1Cl	50.1µM*	-8.1%	33.6%	u
NC(=S)N=Nc1c(O)[nH]c2ccc(F)cc12	-7.3%	-10.3%	-0.7%	-5.0%
CN(C)c1ccc(C(=O)OCC(=O)Nc2ccc(S(N)(=O)=O)cc2)cc1	50.1µM*	23.4%	50.1µM*	u
CCC(C)Oc1nc(C)cc(C)c1S(=O)(=O)c1ccccc1C (stereo not drawn)	-3.6%	1.3%	-20.5%	0.9%
COCCN=c1scc(-c2cccs2)n1/N=C/c1ccc(O)c(O)c1O	56.2µM*	13.1%	-0.2%	0.6%
C/C(O)=C(/C#N)c1nc2ccccc2[nH]1	-11.9%	-1.1%	-1.9%	2.2%
CCSc1nc(C)cc(C)c1S(=O)(=O)c1ccccc1C	-6.0%	14.8%	u	7.1%
CN(C)c1ccc(NC(=O)COC(=O)c2ccc3c(c2)OCO3)cc1	8.8%	-3.9%	-1.6%	1.8%
SMILES	EPAC1 antag	EPAC2 agonist	EPAC2 antag	EPAC1 agonist
CCc1nc2c(OCCn3cccc3)cccn2c1N(C)C(=O)c1ccccc1F	-5.2%	7.0%	7.0%	3.9%
COc1ccc(-c2noc(-c3csc([C@@H]4O[C@H](CO)[C@H](O)[C@H](O)[C@H]4O)n3)n2)cc1OC	19.2%	-4.6%	6.4%	-7.9%
CNc1ccc2c3c(cccc13)C(=O)N(C)C2=O	-23.4%	u	i	100µM*
COC(=O)c1ccc(C)c(NC(=O)CCCN2C(=O)CN(C)C2=O)c1	-5.0%	3.0%	-1.9%	6.7%
CCN(CC)c1ccc2cc(S(=O)(=O)c3ccc(Cl)cc3)c(=O)oc2c1	125.8%	-321.7%	254.4%	89.1µM*
COc1cc(C)c(CN2CCN(CC(=O)Nc3ccccc3C(=O)NC3CC3)CC2)cc1OC	-7.6%	8.3%	5.5%	-3.3%
O=C(CCN1C(=O)/C(=C/c2cccs2)SC1=S)Nc1ccc(C(=O)O)c(O)c1	79.4µM*	4.9%	-9.8%	3.5%
CSc1ncccc1C(=O)Nc1cccc(S(=O)(=O)N(C)c2ccccc2)c1	-10.6%	17.2%	-15.1%	11.9%
C[C@H]1CN([C@@H](C)CO)S(=O)(=O)c2ccc(Br)cc2O[C@@H]1CN(C)C(=O)C1CCOCC1	9.6%	-6.1%	-15.3%	4.3%
N#Cc1c(/N=C/c2ccco2)sc2c1CCC2	7.1%	10µM*	1.7%	2.9%
O=c1oc2ccccc2nc1/C=C(O)/C=C\c1ccccc1	-4.9%	63.1µM*	27.2%	5.3%
O=C(O)CCN1C(=O)/C(=C\c2cccc(OCC(=O)Nc3ccc(Cl)cc3)c2)SC1=S	u	-2.3%	14.7%	u
CC(OC(=O)C1CCN(S(=O)(=O)c2ccc(C(C)(C)C)cc2)CC1)C(=O)N(C)C1CCCCC1 (stereo not drawn)	-29.2%	9.4%	-13.1%	-2.8%
CCOC(=O)[C@H]1[C@H]2COc3ccc(C)cc3[C@@H]2N2C(=O)c3ccc(C)cc3NC(=O)[C@@]12C	10.5%	79.4µM*	17.1%	u
O=C(CN1CCCCC1)Nc1cc(Cl)ccc1Oc1ccccc1	-4.9%	1.8%	28.2µM*	1.2%
COc1nc(C)cc(C)c1S(=O)(=O)c1ccccc1C	-0.5%	-0.3%	12.6µM*	-0.4%
CCCCN1CCN=C1N(C)C	-13.1%	0.5%	2.8%	-5.2%
O=C(COC(=O)c1cc(=O)[nH]c2ccccc12)NCCc1ccccc1	-3.3%	5.9%	-13.0%	0.2%
N#Cc1c(-c2ccccc2)nc(SCC(=O)Nc2ccc(OC(F)(F)Cl)cc2)[nH]c1=O	u	-6.2%	35.5µM*	-5.4%
CN(CCCn1ccc(NC(=O)OCc2ccccc2)nc1=O)Cc1ccco1	-9.5%	13.5%	11.6%	-9.4%
Oc1cc2ccccc2cc1-c1n[nH]c(=S)o1	79.4µM*	4.0%	-6.5%	-8.9%
CCOC(=O)CC1(C)NC(C(=O)O)C(C)(C)S1 (stereo not drawn)	7.3%	10.1%	1.2%	0.8%
N#C/C(=C(/O)C(Cl)(Cl)Cl)c1nc2ccccc2[nH]1	-7.4%	-1.4%	12.6µM*	-1.7%
CC(C)OP(=O)(OC(C)C)C1(NS(=O)(=O)c2ccc(Cl)cc2)C=C(Cl)C(=O)C(Cl)=C1	-20.3%	0.6%	39.8µM*	-18.5%
O=C(O)COc1ccc(NC(=O)C(c2ccccc2)c2ccccc2)cc1	-2.7%	4.6%	20µM*	3.6%
CCN(CC)c1ccc2cc(-c3nc(-c4ccc(OC)cc4)cs3)c(=O)oc2c1	230.9%	-380.6%	5.62µM*	-85.8%
